Numbering of substitutions follows the chain as printed.
Experiments:
Experiment in all cases: yeast three-hybrid, YBZ-1, SC-Leu-His + 0.5 mM 3-AT, 4 days
Conditions in all cases: tags: N-Gal4 AD-HA kept; label: inside an RPR1-promoter hybrid RNA with tandem MS2 sites; ssRNA
PUM1 PUF domain R6-MYV = molecular target: T1, PUM1 PUF domain R6-MYV (Homo sapiens, UniProt Q14671 828-1176, N1043M;Q1047V)
T1 sequence: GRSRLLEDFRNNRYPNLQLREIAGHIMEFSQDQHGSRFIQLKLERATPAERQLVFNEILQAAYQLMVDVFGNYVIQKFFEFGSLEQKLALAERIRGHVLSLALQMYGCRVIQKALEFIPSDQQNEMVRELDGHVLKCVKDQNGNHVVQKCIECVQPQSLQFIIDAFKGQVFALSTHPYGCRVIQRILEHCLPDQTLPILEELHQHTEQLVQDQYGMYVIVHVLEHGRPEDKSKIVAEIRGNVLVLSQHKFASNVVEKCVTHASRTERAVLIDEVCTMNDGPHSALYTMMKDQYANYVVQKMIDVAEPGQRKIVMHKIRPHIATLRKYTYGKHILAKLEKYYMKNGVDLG
In short: (§1)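 A centromeric plasmid in strain YBZ-1 co-expressed Pumilio-1 PUF domain libraries, randomized at the three base-contacting residues of each repeat, with matching RNA elements; the strain carries a LexA–MS2 coat fusion and a HIS3 reporter. After four days on SC-Leu (input) or SC-Leu-His + 0.5 mM 3-AT (selection), the repeat regions were PCR-amplified and Illumina-sequenced. The interaction score is the log change in variant frequency from input to selection, using log2 and a pseudocount of 1 where absent.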

PUM1 PUF domain R3-IYR = PUM1 PUF domain R3-IYR (Homo sapiens, UniProt Q14671 828-1176, C935I;R936Y;Q939R)
In short: as §1

PUM1 PUF domain R8-PWT = PUM1 PUF domain R8-PWT (Homo sapiens, UniProt Q14671 828-1176, N1122P;Y1123W;Q1126T)
In short: as §1

PUM1 PUF domain R3-CRL = PUM1 PUF domain R3-CRL (Homo sapiens, UniProt Q14671 828-1176, Q939L)
In short: as §1

PUM1 PUF domain R3-LFI = PUM1 PUF domain R3-LFI (Homo sapiens, UniProt Q14671 828-1176, C935L;R936F;Q939I)
In short: as §1

PUM1 PUF domain R6-YWR = molecular target: T2, PUM1 PUF domain R6-YWR (Homo sapiens, UniProt Q14671 828-1176, N1043Y;Y1044W;Q1047R)
T2 sequence: T1 sequence with M216Y, Y217W, V220R
In short: as §1

PUM1 PUF domain R3-TRW = PUM1 PUF domain R3-TRW (Homo sapiens, UniProt Q14671 828-1176, C935T;Q939W)
In short: as §1

PUM1 PUF domain R8-LFK = PUM1 PUF domain R8-LFK (Homo sapiens, UniProt Q14671 828-1176, N1122L;Y1123F;Q1126K)
In short: as §1

PUM1 PUF domain R3-SRT = PUM1 PUF domain R3-SRT (Homo sapiens, UniProt Q14671 828-1176, C935S;Q939T)
In short: as §1

PUM1 PUF domain R4-CMC = PUM1 PUF domain R4-CMC (Homo sapiens, UniProt Q14671 828-1176, N971C;H972M;Q975C)
In short: as §1

PUM1 PUF domain R6-RHS = molecular target: T3, PUM1 PUF domain R6-RHS (Homo sapiens, UniProt Q14671 828-1176, N1043R;Y1044H;Q1047S)
T3 sequence: T1 sequence with M216R, Y217H, V220S
In short: as §1

PUM1 PUF domain R1-GKK = PUM1 PUF domain R1-GKK (Homo sapiens, UniProt Q14671 828-1176, S863G;R864K;Q867K)
In short: as §1

PUM1 PUF domain R1-KVI = PUM1 PUF domain R1-KVI (Homo sapiens, UniProt Q14671 828-1176, S863K;R864V;Q867I)
In short: as §1

PUM1 PUF domain R3-IRG = PUM1 PUF domain R3-IRG (Homo sapiens, UniProt Q14671 828-1176, C935I;Q939G)
In short: as §1

PUM1 PUF domain R2-LFS = PUM1 PUF domain R2-LFS (Homo sapiens, UniProt Q14671 828-1176, N899L;Y900F;Q903S)
In short: as §1

PUM1 PUF domain R1-RTS = PUM1 PUF domain R1-RTS (Homo sapiens, UniProt Q14671 828-1176, S863R;R864T;Q867S)
In short: as §1

PUM1 PUF domain R7-KPV = PUM1 PUF domain R7-KPV (Homo sapiens, UniProt Q14671 828-1176, S1079K;N1080P;E1083V)
In short: as §1

In the case of “GGCUAGAACUAGUGGAUCCCCCGGCGCCCGGCGGCUCGAGCCCGGGUAAGUGUAAAUAGUCUGCAUGCCGCCGGGCGCCAUGCCUGCAGGUCGACUCUAGAAAACAUG”, the binding signal (PUM1 PUF domain R6-MYV) is reported as 2.31 log2 enrichment (interaction score), the binding signal (PUM1 PUF domain R3-IYR) is reported as 4.02 log2 enrichment (interaction score) and the binding signal (PUM1 PUF domain R8-PWT) is reported as 1.25 log2 enrichment (interaction score). For the same sequence, the binding signal (PUM1 PUF domain R3-CRL) was 2.25 log2 enrichment (interaction score), the binding signal (PUM1 PUF domain R3-LFI) was 3.78 log2 enrichment (interaction score) and the binding signal (PUM1 PUF domain R6-YWR) was 5.79 log2 enrichment (interaction score). For the same sequence, the binding signal (PUM1 PUF domain R3-TRW) was 4.35 log2 enrichment (interaction score), the binding signal (PUM1 PUF domain R8-LFK) was 4.86 log2 enrichment (interaction score) and the binding signal (PUM1 PUF domain R3-SRT) was 4.56 log2 enrichment (interaction score). The binding signal (PUM1 PUF domain R4-CMC) was 2.5 log2 enrichment (interaction score) and the binding signal (PUM1 PUF domain R6-RHS) was 2.73 log2 enrichment (interaction score).

“GGCUAGAACUAGUGGAUCCCCCGGCGCCCGGCGGCUCGAGCCCGGGUAAGUGAAAAUAGUCUGCAUGCCGCCGGGCGCCAUGCCUGCAGGUCGACUCUAGAAAACAUG” was tested, and the binding signal (PUM1 PUF domain R6-YWR) was 6.63 log2 enrichment (interaction score).

“GGCUAGAACUAGUGGAUCCCCCGGCGCCCGGCGGCUCGAGCCCGGGUAAGUGUAAAUGGUCUGCAUGCCGCCGGGCGCCAUGCCUGCAGGUCGACUCUAGAAAACAUG” was tested, and the binding signal (PUM1 PUF domain R1-GKK) was 3.39 log2 enrichment (interaction score) and the binding signal (PUM1 PUF domain R1-KVI) was 2.15 log2 enrichment (interaction score).

“GGCUAGAACUAGUGGAUCCCCCGGCGCCCGGCGGCUCGAGCCCGGGUAAGUGUAAGUAGUCUGCAUGCCGCCGGGCGCCAUGCCUGCAGGUCGACUCUAGAAAACAUG” was tested, and the binding signal (PUM1 PUF domain R3-IYR) was 5.62 log2 enrichment (interaction score), the binding signal (PUM1 PUF domain R3-CRL) was 0.83 log2 enrichment (interaction score) and the binding signal (PUM1 PUF domain R3-IRG) was 3.97 log2 enrichment (interaction score). For the same sequence, the binding signal (PUM1 PUF domain R3-SRT) was 4.32 log2 enrichment (interaction score).

With “GGCUAGAACUAGUGGAUCCCCCGGCGCCCGGCGGCUCGAGCCCGGGUAAGUGUAAAAAGUCUGCAUGCCGCCGGGCGCCAUGCCUGCAGGUCGACUCUAGAAAACAUG” the binding signal (PUM1 PUF domain R2-LFS) was 3.97 log2 enrichment (interaction score).

In the case of “GGCUAGAACUAGUGGAUCCCCCGGCGCCCGGCGGCUCGAGCCCGGGUAAGUGUAAAUCGUCUGCAUGCCGCCGGGCGCCAUGCCUGCAGGUCGACUCUAGAAAACAUG”, the binding signal (PUM1 PUF domain R1-RTS) is reported as 4.45 log2 enrichment (interaction score).

In the case of “GGCUAGAACUAGUGGAUCCCCCGGCGCCCGGCGGCUCGAGCCCGGGUAAGUCUAAAUAGUCUGCAUGCCGCCGGGCGCCAUGCCUGCAGGUCGACUCUAGAAAACAUG”, the binding signal (PUM1 PUF domain R7-KPV) is reported as 4.07 log2 enrichment (interaction score).
